Source: PubChem BioAssay AID1240 (Sanford-Burnham Center for Chemical Genomics, 2008)
In all, about 50,000 compounds went through this assay and about 800 (1.6%) showed an effect of 50% or more. The sample as a whole holds a higher share of strong results than the screen did.

target: Bcl-2-like protein 10 (Homo sapiens) (UniProt Q9HD36); assay: Phenotype converters, Bcl-B/TR3 peptide binding displacement, primary biochemical FP (AID 1240); details: GST-Bcl-B / FITC-TR3 peptide fluorescence polarization; stronger effect = higher value; compound at 3.75 mg/L;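 also: 0% = Bcl-B with tracer peptide and DMSO and 100% = tracer peptide lacking Bcl-B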
Sequence (Q9HD36 whole entry, looked up): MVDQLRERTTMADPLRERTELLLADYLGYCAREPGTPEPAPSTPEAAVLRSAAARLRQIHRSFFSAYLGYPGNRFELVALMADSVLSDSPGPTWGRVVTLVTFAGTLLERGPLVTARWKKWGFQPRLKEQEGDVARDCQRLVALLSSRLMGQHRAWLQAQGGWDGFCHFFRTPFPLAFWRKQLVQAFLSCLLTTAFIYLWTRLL

Structure (SMILES)	displacement [%]
O=[N+]([O-])/C=C/c1ccc(-c2ccc(Cl)cc2)o1	14.7
CC(=O)Nc1ccc(-c2nc3ccc(C)cc3s2)cc1	-3.9
O=C(Nc1ccc2c(c1)OCO2)c1ccccc1[N+](=O)[O-]	-5.9
COc1cc(/C=C2\SC(=S)NC2=O)ccc1Oc1ccc([N+](=O)[O-])cn1	20.6
Nc1ccc2c(c1)C(=O)c1ccccc1C2=O	6.9
O=c1oc2c3c4c(cc2cc1CCO)CCCN4CCC3	75.8
COc1ccc(N2C(=O)/C(=C/c3cn(-c4ccccc4)nc3-c3cccs3)SC2=S)cc1	0.4
O=C(Nc1ccc(OC(F)(F)F)cc1)c1cccc([N+](=O)[O-])c1	-1.6
CCOC(=O)c1ccc(-c2ccc(/C=C3/C(=O)NC(=O)N(c4ccc(OC)cc4)C3=O)o2)cc1	86.2
CCOc1cc(/C=C2/SC(N)=NC2=O)ccc1OCc1ccc(F)cc1	-15.9
O=C(COc1ccc2ccc(=O)oc2c1)OCc1ccccc1	10.9
CCc1ccccc1NC(=O)c1cncc(Br)c1	5.4
CCOC(=O)C1=C(O)CSC1=Nc1ccc(C)cc1	-15.6
CN1CCN(Cc2c(O)ccc3c4c(c(=O)oc23)CCC4)CC1	-0.5
COc1ccc(Cl)cc1NC(=O)C1=C(C)NC(=S)NC1c1ccc(F)cc1 (stereo unspecified)	11.9
CC(C)(C)c1cc(C2=C(Cl)C(=O)c3ccccc3C2=O)cc(C(C)(C)C)c1O	6.9
Cc1ccc(-c2nc3cc(NC(=O)COc4ccccc4C)ccc3o2)cc1	-6.6
CCc1nnc(NC(=O)C2CCCC2)s1	-7.8
O=C1NC(=S)S/C1=C\c1ccc(Oc2ccc([N+](=O)[O-])cn2)cc1	61.8
Cc1occc1C(=O)N/N=C/c1ccccc1	4.2
CS(=O)(=O)N(CC(=O)Nc1ccc(Cl)cc1)c1ccc(Br)cc1	3.3
COC(=O)c1ccccc1-c1ccc(/C=C2/SC(=S)N(CC(=O)O)C2=O)o1	5.3

Structure (SMILES)	displacement [%]
Cc1onc(-c2c(Cl)cccc2Cl)c1C(=O)Nc1ccc(N(C)C)cc1	12.1
Cn1c(-c2cc3ccc(O)c(CN4CCOCC4)c3oc2=O)nc2ccccc21	19.1
Cc1ccc(-n2c(C)cc(C=C3C(=O)NC(=S)NC3=O)c2C)cc1C	0.1
CCCCOP(=O)(OCCCC)C(Nc1ccccc1)c1ccc(OC)cc1 (stereo unspecified)	52.1
CCc1nn2c(N)c(C=C3C=CC(=O)C=C3)c(=O)nc2s1	1.9
CN1CCc2c(sc3c2C(=O)NC(c2ccc(Cl)s2)N3)C1 (stereo unspecified)	4
COc1ccc(C2=CC(c3cccs3)C=C(c3ccc(OC)cc3)O2)cc1	162
Cc1no[n+]([O-])c1COc1ccc(/C=C2\SC(=S)NC2=O)cc1	-27.5
COc1ccc(COC(=O)C2=C(C)NC3=C(C(=O)CCC3)C2c2cccc3ccccc23)cc1 (stereo unspecified)	10.9
N#C/C(=C\c1ccc(-c2ccc(Br)cc2)o1)C(N)=O	4.6
Cc1ccc(-c2csc(NC(=O)C3C4CCC(C4)C3C(=O)O)n2)c(C)c1 (stereo unspecified)	-0.1
C=CCN1C(=O)/C(=C\c2ccc(OCc3ccccc3)c(OCC)c2)SC1=S	49.5
O=C(c1ccccc1)N1CC(=O)N2CCc3ccccc3C2C1 (stereo unspecified)	1
COc1ccc(N=C2NC(=O)/C(=C/c3ccc(N(C)C)cc3)S2)cc1	84.9
O=C(N/N=C/c1ccc(Br)c([N+](=O)[O-])c1)c1cccs1	113
COc1cccc(CN2CCN(C(=O)c3ccccc3OC)CC2)c1	-15.8
O=C1NC(=O)C(=Cc2ccc(OC(=O)c3cccc([N+](=O)[O-])c3)cc2)C(=O)N1	1.8
Cc1ccc(C(=O)Nc2c(C(=O)N3CCC(Cc4ccccc4)CC3)cnn2-c2ccccc2)cc1	-8.3
CCOC(=O)c1c(NC(=O)C2CCCO2)sc(C(=O)N(CC)CC)c1C (stereo unspecified)	-4
CCOc1cc([N+](=O)[O-])cc(/C=C2/SC(=S)NC2=O)c1O	14
O=C1CS/C(=N/N=C/c2c3ccccc3cc3ccccc23)N1	-1.8
O=C(CN1C(=O)c2ccc([N+](=O)[O-])cc2C1=O)N1CCCCC1	-9.1

Structure (SMILES)	displacement [%]
C=CCOc1ccc(/C=C/C(=O)c2ccc(Cl)cc2)cc1	-2.1
COc1ccc(-n2c(=O)c3c4c(sc3n3c(SCC(N)=O)nnc23)CCCC4)cc1	0.7
COc1ccc(NC(=O)/C(C#N)=C/c2cn(CC(=O)Nc3ccccc3)c3ccccc23)cc1	-21.4
Cc1ccccc1-c1nc2ccccc2c(=O)n1/N=C/c1ccc([N+](=O)[O-])cc1	12.8
COc1cc(/C=C2/SC(=S)N(C)C2=O)cc(Br)c1OCCOc1ccccc1C	-2
O=C1OC(c2ccccc2Br)=N/C1=C\c1cccnc1	4.7
CN1C(=O)NC(=O)/C(=C/c2ccc(-c3cccc(Cl)c3)o2)C1=O	81.5
N/C(=N\OC(=O)c1ccc(Cl)c([N+](=O)[O-])c1)c1ccccc1Cl	1.1
COc1ccc(OC)c(/C=C/C(=O)Oc2cc(C)cc(C)c2)c1	11.8
O=C1c2ccccc2-c2onc3ccc(NC4CCCCC4)c1c23	59.4
CCc1ccc(NC(=O)CC2Nc3ccccc3NC2=O)cc1 (stereo unspecified)	-35.7
CCc1ccc(S(=O)(=O)Nc2ccccc2OC)cc1	13.8
O=C(Nc1ccc2c(c1)OCCO2)c1cc2ccccc2o1	-6.3
Cc1ccc(-c2csc(NC(=O)c3ccc(S(=O)(=O)N4CCCCCC4)cc3)n2)cc1	-19
COc1cccc(/C=C2\SC(=S)N(Cc3ccccc3)C2=O)c1OC	8.6
O=C(Nc1ccc(F)c(Cl)c1)c1cc([N+](=O)[O-])ccc1Cl	-10.3
O=c1[nH]c(=O)n(Cc2ccc(F)cc2)c(O)c1/C=C1/C=CC=N1	32
C/C(=C\C(=O)c1ccc(Cl)cc1)Nc1ccc(Br)c(C)c1	4.4
O=C(/C=C/c1ccc([N+](=O)[O-])cc1)NC(=S)Nc1ccccc1Cl	-3.4
COC(=O)C1=C(C)N(c2ccc(Br)cc2)/C(=C\c2ccc(OCC(=O)Nc3ccccc3OC)cc2)C1=O	20.3
COc1ccc(C2CC(=O)C3=C(C2)Nc2ccccc2NC3c2cccc3ccccc23)cc1OC (stereo unspecified)	1.8
COc1ccccc1-n1c(O)c(C=Nc2ccccc2Cl)c(=O)[nH]c1=O	1.2

Structure (SMILES)	displacement [%]
CCCCOc1ccc(C(=O)N2CCN(c3cccc(C)c3C)CC2)cc1	-8.2
N#C/C(=C/c1ccc(F)cc1)C(=O)Nc1cccc(Br)c1	-19.5
C=CCOc1ccc(/C=c2/sc3n(c2=O)C(c2ccc(OC)c(OC)c2)C(C(=O)OC)=C(C)N=3)cc1 (stereo unspecified)	106
N#C/C(=C\c1cccs1)c1nc2ccccc2s1	-12.5
COC(=O)c1c(C)oc2ccc(OC(=O)c3ccc(OC)c(OC)c3)cc12	10.8
O=C(Nc1cccc(-c2nc3ccccc3s2)c1)c1ccc2c(c1)OCCO2	5.6
N#C/C(=C/c1c[nH]c2ccccc12)C(=O)Nc1cccc(Br)c1	90.7
CCOC(=O)C1=C(c2ccccc2)N=c2s/c(=C\c3cccnc3)c(=O)n2C1c1cccc(OC)c1OC (stereo unspecified)	5.1
Cc1ccc(COc2c(Br)cc(/C=C(\C#N)c3nn(-c4ccccc4)c(N)c3C#N)cc2Br)cc1	11.2
N#C/C(=C\c1ccc(-c2ccc(Cl)cc2)o1)C(=O)Nc1ccccc1O	-1
Cc1cccc(NC(=O)c2c(NC(=O)C(C)(C)C)sc3c2CCC3)c1	-2.3
COc1ccc(OC)c(N=Cc2c(O)n(-c3ccccc3Cl)c(=O)[nH]c2=O)c1	98.7
CCOc1ccc(/C=C2\C(=O)C(C(=O)OC)=C(C)N2c2ccc(F)cc2)cc1	-6.6
CCOC(=O)C1=C(C)N=c2s/c(=C\c3cc(Br)c(O)c(OC)c3)c(=O)n2C1c1ccc(OC)c(OC)c1 (stereo unspecified)	-85.1
COc1cccc(NS(=O)(=O)c2ccc(OC)c(Br)c2)c1	-4.6
CCOc1ccc(/C=C(/C#N)c2nc(-c3ccc(Br)cc3)cs2)c(OCC)c1	38.9
COC(=O)C1=C(C(=O)OC)C2(OC1c1cccc(F)c1)C(=O)c1ccccc1C2=O (stereo unspecified)	-0.3
O=C(NC(=S)Nc1ccc(-c2nc3ccccc3o2)cc1)c1ccco1	11.6
CCOC(=O)c1cc(CC)sc1NC(=O)c1cc([N+](=O)[O-])ccc1N1CCN(CC)CC1	-2.3
COc1cc2c(C)nc3c(c(C)nn3-c3ccccc3)c2cc1OC	59.5
O=C(CCN1C(=O)/C(=C/c2cccs2)SC1=S)Nc1ccccn1	126
O=c1/c(=C/c2cc([N+](=O)[O-])ccc2Cl)sc2nc3ccccc3n12	-7.5

Structure (SMILES)	displacement [%]
O=C1NC(=S)N/C1=C\c1ccccc1	0.7
O=c1oc2cc([N+](=O)[O-])ccc2nc1/C=C(\O)c1ccc(Br)cc1	18.6
CCOc1ccc(/C=C2\SC(=O)N(c3ccccc3)C2=O)cc1	-1.9
Cc1cccc(N2C(=O)c3cccc4c(N5CCOCC5)ccc(c34)C2=O)c1	154
CC(=O)NC1=NC(=O)/C(=C/c2ccc(C)cc2)S1	118
Nn1c(Nc2ccccc2)nc2ccccc2c1=O	-15.5
COc1cccc(C(=O)Nc2cc(-c3nc4ccccc4o3)ccc2OC)c1	-29.6
CCc1ccc2oc(-c3cccc(NC(=O)c4ccc5c(c4)OCCO5)c3)nc2c1	0.9
O=C(COC(=O)C1CC(=O)N(c2ccc(Cl)cc2)C1)c1ccccc1 (stereo unspecified)	9.1
COC(=O)c1cc(-c2cccs2)nc2ccc(Br)cc12	104
Cc1ccc(/C=C(\C#N)c2nc(-c3ccc(C)c(C)c3)cs2)o1	-25.1
COc1ccc(/C=C2\SC(=S)N(C(C)C)C2=O)cc1	-3.9
O=C1/C(=C\c2ccc3c(c2)OCO3)SC(=S)N1C1CCS(=O)(=O)C1 (stereo unspecified)	106
C#CCn1cc(/C=C2\C(=O)NC(=O)N(c3ccc(Br)c(C)c3)C2=O)c2ccccc21	6.2
CCCCN1C(=O)/C(=C/C=C/c2ccccc2)SC1=S	-0.6
CCCC1=NN2C(=N)/C(=C/c3ccc(-c4ccc(F)cc4)o3)C(=O)N=C2S1	135
c1ccc2nc3c(cc(N4CCOCC4)c4ccccc43)nc2c1	147
COc1ccc(NC(=O)C(=O)NCc2ccc(C)cc2)c(OC)c1	10.4
